Screening results deposited in PubChem BioAssay by National Center for Advancing Translational Sciences (NCATS).
Sampled rows, rich in hits. Any-hit rate of the full collection: about 3.8%.
MBNL1 CUG block = blocks human MBNL1 binding to CUG repeat RNA; Q9NR56; AID 2675; 280,000 compounds, 0.036% hits; Potency, µM (titrated, usually from 57.5 µM), for inactives: at the highest dose activity change, negative = inhibition, usual class: inhibitors; TR-FRET MBNL1-His/biotin-(CUG)12 binding, 665/545 ratio; active means well fitted inhibition curve with a large enough effect in the signal ratio, with a control signal flat, not every such curve was filed as active; inconclusive means small, poorly fitted or top-dose-only effect, or effect the other way, or a change in a side signal; inactive means no such curve, though single readings can be large or run the other way; the % refers to the signal ratio; further: potency means the concentration at half of the fitted maximal effect; on the % scale 0 is the no-effect control and ±100 the full control effect
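TR-FRET readout: Ex 340 nm, 665/545 nm emission ratio, normalized to buffer-only (basal) and MBNL1-(CUG)12 controls. Complex of MBNL1-His with Biotin-(CUG)12, compounds 92 nM–58 uM, incubated 60 min at room temperature.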
PLK1 PBD block = inhibitors of human PLK1 polo-box domain binding; P53350; Plk1 PBD binding of FITC phosphopeptide, fluorescence polarization; Potency, µM, without a hit: max response, negative = inhibition, most hits filed as inhibitors; 360,000 compounds, 2.8% hits; further: potency means the concentration at half of the fitted maximal effect; series mostly up to about 57 µM; on the % scale 0 is the no-effect control and ±100 the full control effect; nearly all actives have a fitted effect of over 65% in size
KCNH2 3.1 inh = inhibitors of human KCNH2 3.1 potassium channel isoform; U2OS KCNH2 3.1, thallium flux FluxOr; hits give low values; activity change, % (tested at about 1.8 µM); 340,000 compounds, 0.95% hits;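 active means maximum activity change below -70%; inconclusive means maximum activity change from -70% to -50%; inactive means maximum activity change above -50%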;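 further: thallium influx rate constant from kinetic fluorescence after stimulation buffer; on the % scale 0 is the no-effect control and ±100 the full control effect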
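FluxOr-based Tl+ influx in U2OS cells transduced with KCNH2 3.1 virus; rate constants normalized to DMSO controls.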
CBFb-RUNX1 inh = CBF-beta/RUNX1 interaction disruption | AlphaScreen CBFb-His/RUNX1-biotin binding, biochemical | Q01196+Q13951 | Potency, µM (titrated, usually from 59.8 µM), for the others: at the top dose activity, negative = inhibition, hits mostly inhibitors | 230,000 tested, under 10 active; further: % of control where 0% means no effect
Target sequence (Q01196 whole entry, looked up): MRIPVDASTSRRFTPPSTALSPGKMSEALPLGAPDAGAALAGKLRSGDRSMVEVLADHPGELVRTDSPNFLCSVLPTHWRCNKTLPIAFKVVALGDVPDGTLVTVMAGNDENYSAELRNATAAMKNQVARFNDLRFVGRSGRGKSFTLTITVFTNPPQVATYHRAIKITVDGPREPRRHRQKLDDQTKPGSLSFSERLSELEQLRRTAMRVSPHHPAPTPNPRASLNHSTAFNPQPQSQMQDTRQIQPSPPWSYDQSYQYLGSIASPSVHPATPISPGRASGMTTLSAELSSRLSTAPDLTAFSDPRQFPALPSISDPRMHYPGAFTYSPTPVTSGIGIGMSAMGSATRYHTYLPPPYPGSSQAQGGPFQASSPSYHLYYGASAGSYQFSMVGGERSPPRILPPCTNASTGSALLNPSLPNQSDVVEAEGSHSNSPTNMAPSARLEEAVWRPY
Target sequence (Q13951 whole entry, looked up): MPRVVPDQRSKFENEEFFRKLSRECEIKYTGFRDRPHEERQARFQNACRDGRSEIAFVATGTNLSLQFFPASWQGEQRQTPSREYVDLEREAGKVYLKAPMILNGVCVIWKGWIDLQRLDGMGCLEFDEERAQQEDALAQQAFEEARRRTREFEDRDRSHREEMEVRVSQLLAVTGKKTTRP
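CBFb-His/RUNX1-biotin, 30 nM each, preincubated 20 min RT; compound 15 min RT; Ni + streptavidin beads 50 ng each, 90 min RT; AlphaScreen read.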
KCNH2 WT inh = KCNH2 (human, wildtype) channel inhibition; activity change, % at 1.84 µM; 340,000 compounds, 0.37% hits; Q12809; AID 720551; U2OS, BacMam KCNH2, thallium flux FluxOr; hits give low values;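 active means maximum activity change below -70%; inconclusive means maximum activity change between -70% and -50%; inactive means maximum activity change above -50%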; further: on the % scale 0 is the no-effect control and ±100 the full control effect
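U2OS cells transduced with wild-type KCNH2 virus are loaded with FluxOr dye for 45 min, and thallium flux is measured in kinetic reads before and after stimulation buffer. Rate constants are normalized to DMSO controls.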
VDR inh = blocks the human vitamin D receptor | VDR-SRC2-3 peptide fluorescence polarization, 2 h | Potency, µM, for the others: max response, negative = inhibition, actives largely listed as inhibitors | 400,000 compounds, 0.93% hits | AID 504847; further: potency means the concentration at half of the fitted maximal effect; on the % scale 0 is the no-effect control and ±100 the full control effect
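Compounds are added to VDR with labelled SRC2-3 coactivator peptide and held 2 h at room temperature. Inhibition of the VDR–peptide interaction is then read as a change in fluorescence polarization.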
* hit, by the source's call; ? = inconclusive; nt = not tested or not shown; [ ] = another dose, or the depositor's remark. Unless noted, the call rests on the fitted dose curve; in most records, active means well fitted curve in the direction sought with a large enough effect; inconclusive means small, poorly fitted or top-dose-only effect, or another doubt; inactive means no such curve, though single readings can be large; an effect the other way counts as inactive or inconclusive.

SMILES	MBNL1 CUG block	PLK1 PBD block	KCNH2 3.1 inh	CBFb-RUNX1 inh	KCNH2 WT inh	VDR inh
COc1ccc(C2Nc3ccc(NC(C)=O)cc3C(=O)N2Cc2ccccc2)cc1COc1ccc(NC(C)=O)cc1 (stereo unspecified)	nt	nt	nt	nt	nt	-9%
COc1ccc(-n2sc3ccc(F)cc3c2=O)cc1	nt	2.7µM*	nt	nt	nt	?
CSc1cccc(NC(=S)N(Cc2ccc(C)cc2)Cc2cccnc2)c1	5%	-2%	-89*	9%	9	-6%
Fc1ccc(CCNc2ncnc3nc[nH]c23)cc1	nt	nt	nt	nt	nt	-12%
CCNc1ccccc1CP(=O)(c1ccccc1)c1ccccc1O (stereo unspecified)	10%	21µM*	9	nt	-5	20µM*
O=C(Nc1nnc(COc2ccc(Cl)cc2)s1)c1cccs1	-5%	2.7µM*	-8	10%	-4	-14%
O=C(CN1C(=O)COc2ccc(S(=O)(=O)N3CCCC3)cc21)N1CCN(c2ccc(F)cc2)CC1	nt	nt	nt	nt	nt	-7%
Cc1ccc(N(C(C)C(=O)Nc2ccc3c(c2)OCO3)S(C)(=O)=O)cc1 (stereo unspecified)	4%	3µM*	5	0%	-2	?
Cc1cc(C)nc(SCC(=O)N/N=C/c2cccc([N+](=O)[O-])c2)n1	11%	21µM*	0	-2%	1	79µM*
CCOc1ccc(CNC(=O)CCn2c(=O)c3cccn3c3ccc(F)cc32)cc1	nt	nt	nt	nt	nt	-10%
Cn1nc([N+](=O)[O-])c(C(C#N)c2ccccn2)c(Cl)c1=O (stereo unspecified)	?	30µM*	14	22%	nt	-6%
Oc1ccc(Cl)cc1C1=NNC(c2cccs2)C1 (stereo unspecified)	nt	15µM*	21	1%	-1	?
CCOc1ccc(CN(C(=O)c2cc(=O)c3cc(Cl)ccc3o2)C2CCS(=O)(=O)C2)cc1 (stereo unspecified)	nt	nt	nt	nt	nt	15%
COC(=O)c1ccc(C2c3[nH]c4ccccc4c3C[C@H]3C(=O)N(C4CCN(Cc5ccccc5)CC4)CC(=O)N23)cc1 (stereo partly specified)	8%	-2%	-80*	nt	-42	0%
CCC(C)n1c(OC)nc2c1c(=O)n(C)c(=O)n2C (stereo unspecified)	0%	2.7µM*	12	4%	4	?
O=C(O)c1ccccc1/C=N/n1c(C2CCCCC2)n[nH]c1=S	-5%	-18%	10	nt	2	?
COC(=O)C1=C(C)N(c2ccccc2)/C(=C/c2ccco2)C1=O	-4%	47%	-73*	-16%	-3	8%
CCOC(=O)C1(Cc2ccccc2)CCCN(Cc2cnn(CC)c2)C1 (stereo unspecified)	6%	3%	0	2%	11	-10%
CCc1ccc(NC(=O)Cn2c(=O)n(CCCCC(=O)NCc3ccccc3Cl)c(=O)c3ccccc32)cc1	nt	nt	nt	nt	nt	-6%
CC(=O)Nc1ccc(SCC(=O)c2ccc(Br)s2)cc1	36%	4.7µM*	-2	nt	-11	?
COC(=O)CCC(=O)OC1(C)C(=O)C2=COC(c3ccc(OC)cc3)=CC2=C(Br)C1=O (stereo unspecified)	11%	12µM*	16	-2%	2	?
COc1ccc(N2CCN(C(=O)C3CCN(S(=O)(=O)c4cccc5nonc45)CC3)CC2)cc1	nt	nt	nt	nt	nt	0%
Cc1c(NC(=O)C(C)OC(=O)/C=C/c2ccco2)c(=O)n(-c2ccccc2)n1C (stereo unspecified)	nt	27µM*	2	-20%	25	?
COCCN1Cc2cccc(C(=O)Nc3cccc(-c4nc5ccccc5[nH]4)c3)c2C1=O	17%	5%	-73*	-25%	26	25%
CCN(CC)c1ccc(C(=S)N2CCN(c3ccccc3)CC2)cc1	1%	13µM*	-31	-8%	19	-7%
SMILES	MBNL1 CUG block	PLK1 PBD block	KCNH2 3.1 inh	CBFb-RUNX1 inh	KCNH2 WT inh	VDR inh
COc1ccc(C(=O)NCCn2cc(SCC(=O)Nc3ccccc3)c3ccccc32)cc1OC	nt	nt	nt	nt	nt	13%
CCOC(=O)/C(=C\c1cccnc1)C(=O)c1cc(C(C)=O)c(Nc2ccccc2)s1	?	?	-10	-3%	5	7.9µM*
Cc1cc(C)cc(NC(=O)c2ccc([N+](=O)[O-])o2)c1	?	-24%	7	-2%	-5	1%
O=C(CSc1ccccc1C(=O)O)c1ccc([N+](=O)[O-])cc1	?	12µM*	-17	-6%	nt	?
CCOC(=O)Cc1ccc(NC(=O)N2CCC(CN3CCCCCC3)CC2)cc1	nt	nt	nt	nt	nt	6%
C=CCN1C(=O)NC2(O)C(=O)c3ccccc3C12O (stereo unspecified)	-10%	-2%	-1	12%	6	-6%
COc1ccc2nc(NNC(=O)c3cc(=O)c4ccccc4o3)sc2c1	11%	-12%	16	?	4	32µM*
COc1cccc(/C=N\NC(=O)c2sc(N)nc2C)c1OC	7%	27µM*	-3	-2%	3	-7%
O=[N+]([O-])c1ccc2c(c1N1CCCCC1)=NC1(CCCCC1)[N+]=2[O-]	?	21µM*	12	-26%	-1	-9%
CCn1c(=S)sc2nc(C)sc21	nt	21µM*	4	nt	7	?
O=C(Nc1ccc(Cl)cc1C(=O)O)c1ccc2c(c1)C(=O)N(Cc1ccco1)C2=O	5%	27µM*	-6	-22%	-7	?
CCCCN(CC)C(=O)/C=C/c1cccc([N+](=O)[O-])c1	?	27µM*	11	7%	2	4%
O=C(CN1C(=O)COc2ccc(S(=O)(=O)N3CCCC3)cc21)N1CCN(c2ccccc2)CC1	nt	nt	nt	nt	nt	3%
CC(=O)Oc1ccc(N(C(C)=O)S(=O)(=O)c2ccc(C)cc2C)c2ccccc12	3%	4%	4	nt	1	-20%
